This is a sample that favours compounds with a hit; in the whole collection about 1.3% have one here.
VACV mCherry inh = inhibitors of vaccinia virus infection (mCherry reporter signal); Vaccinia virus mCherry reporter infection, fluorescence; Potency, µM (doses to about 36.5 µM), for inactives: at the highest dose activity change, negative = inhibition, actives largely listed as inhibitors; actives 0.63% (n = 310,000); AID 720579; calls by dose curve; tested in A549 cells; note: % is set by controls: 0 for no effect and ±100 for the full control effect; nearly all actives have a fitted effect of over 35% in size
AmpC inh no detg = inhibitors of E. coli AmpC beta-lactamase without detergent. AmpC nitrocefin hydrolysis, absorbance 480 nm, 0.0001% Triton. P00811. Potency, µM (series often up to 57.1 µM), without a hit: at the top dose activity change, negative = inhibition, usual class: inhibitors. actives 0.52% (n = 330,000);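 note: plate controls were no compound for no effect and no enzyme for full effect; nearly all actives have a fitted effect of over 20% in size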
Target sequence (P00811 whole entry, looked up): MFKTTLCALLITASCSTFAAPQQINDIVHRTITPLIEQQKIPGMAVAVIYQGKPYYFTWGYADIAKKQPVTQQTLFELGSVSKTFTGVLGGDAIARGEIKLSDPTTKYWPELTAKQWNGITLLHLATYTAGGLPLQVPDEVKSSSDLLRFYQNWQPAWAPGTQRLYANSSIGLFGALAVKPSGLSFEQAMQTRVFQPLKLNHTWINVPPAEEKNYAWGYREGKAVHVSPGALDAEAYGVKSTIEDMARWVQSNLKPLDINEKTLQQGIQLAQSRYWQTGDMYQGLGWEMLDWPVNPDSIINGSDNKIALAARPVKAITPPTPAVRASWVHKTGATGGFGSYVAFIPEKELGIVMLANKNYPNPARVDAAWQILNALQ
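AmpC (5.3 nM in the dispensed reagent) in 20 mM phosphate pH 7.0 with 0.01% (detergent screen) or 0.0001% Triton X-100 was preincubated with compounds for 15 min at room temperature. Nitrocefin was then added from an 800 uM solution, and hydrolysis was followed at 480 nm.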
Vaccinia Venus = inhibitors of vaccinia virus (Venus reporter); Potency, µM (highest dose often 36.5 µM), without a hit: at the highest dose activity change, negative = inhibition, hits mostly inhibitors; Vaccinia virus Venus reporter expression, fluorescence; actives 0.46% (n = 330,000); calls by dose curve; tested in A549 cells; note: % is set by controls: 0 for no effect and ±100 for the full control effect; nearly all actives have a fitted effect of over 30% in size
SARS PLpro yeast = inhibitors of SARS-CoV papain-like protease in yeast; S. cerevisiae expressing SARS-CoV PLpro, growth rescue; actives 0.19% (n = 330,000); AID 485353; Potency, µM (highest dose often 32.9 µM), inactives show at the top dose activity, positive = growth rescue, hits mostly activators; calls by dose curve; note: 0% is about no effect; nearly all actives have a fitted effect of over 55% in size
AmpC inh detg = inhibitors of E. coli AmpC beta-lactamase with detergent; P00811; AmpC hydrolysis of nitrocefin, absorbance 480 nm, 0.01% Triton; Potency, µM (highest dose often 114 µM), inactives show at the top dose activity change, negative = inhibition, hits mostly inhibitors; actives 0.041% (n = 370,000); AID 485294;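 note: 0% = no-compound wells and -100% = no-enzyme wells; nearly all actives have a fitted effect of over 25% in size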
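AmpC (5.3 nM in the dispensed reagent) in 20 mM phosphate pH 7.0 with 0.01% (detergent screen) or 0.0001% Triton X-100 was preincubated with compounds for 15 min at room temperature. Nitrocefin was then added from an 800 uM solution, and hydrolysis was followed at 480 nm.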
AMA1 RON2 block = AMA1-RON2 (P. falciparum) interaction inhibition | AlphaScreen AMA1-biotinylated RON2 peptide binding | Potency, µM (titrated, usually from 58.2 µM), for inactives: at the highest dose activity change, negative = inhibition, hits mostly inhibitors | actives 0.2% (n = 360,000);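 note: 0% = vehicle wells and -100% = peptide control; nearly all actives have a fitted effect of over 45% in size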
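AMA1 (3D7) with his tag at 25 nM final met compounds first, then biotinylated RON2 peptide at 25 nM; detection used donor plus acceptor beads, 10 µg/mL apiece, read by AlphaScreen after 30 min at room temperature.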
Starred values were filed as active, the others as inactive; i = inactive; ? = inconclusive; . = no result shown; + = active, no number; [ ] = remark or other dose. Unless noted, calls come from the whole dose curve; as a rule, active = well fitted curve in the direction sought with a large enough effect; inconclusive = small, poorly fitted or top-dose-only effect, or another doubt; inactive = no such curve, though single readings can be large; an effect the other way counts as inactive or inconclusive. Potency is the fitted concentration of half-maximal effect.

SMILES	VACV mCherry inh	AmpC inh no detg	Vaccinia Venus	SARS PLpro yeast	AmpC inh detg	AMA1 RON2 block
CNc1nc(NCc2ccc(C)cc2C)c2sccc2n1	-22%	.	-23%	.	.	24%
COC(=O)c1c(OCc2cccnc2)cc(=O)n2c1CCN(C(=O)c1c3c(nn1C)CCCC3)CC2	-15%	.	-14%	.	.	.
COc1cc2c(cc1OC)C13CCN4CC5=CCOC6CC(=O)N2C1C6C5CC43 (stereo not given) (tested in a mixture with another compound)	-5%	-19%	+	2%	-1%	6%
CCc1ccc(OCC2c3cc(OC)c(OC)cc3CCN2C(=O)Cc2ccc(OC)c(OC)c2)cc1 (stereo not given)	35µM*	.	?	.	1%	.
Cc1cccc(NC2=NC(C)(C)N=C(N)N2)c1	?	-18%	1µM*	1%	-5%	0%
COC(=O)C1CCN(Cc2ccc3c(c2)CN(C(=O)C(C)N2CCOCC2)CCO3)CC1 (stereo not given)	-14%	.	-5%	.	.	.
Cc1cc(Nc2sc(C(=O)c3ccc(F)cc3)c(N)c2C(=O)Nc2ccc(F)cc2)ccc1Cl	5µM*	.	?	.	15%	.
C=C1C(=O)O[C@@H]2C[C@@H](C)[C@@H]3C=CC(=O)[C@@]3(C)[C@@H](OC(C)=O)[C@H]12	11µM*	32%	7.9µM*	1%	1%	2%
CC(Oc1ccccc1)C(=O)NC1C(=O)N2C(C(=O)O)C(C)(C)S[C@@H]12 (stereo not given in full)	11%	.	40%	.	.	.
O=C(c1n[nH]c2c1CCCC2)N1CCOc2ccc(C(O)C(c3ccccc3)c3ccccc3)cc2C1 (stereo not given)	-16%	.	-15%	.	.	.
COc1cc(C(Nc2ccccn2)c2ccc3ccc(C)nc3c2O)cc(OC)c1O (stereo not given)	13µM*	50%	?	5%	-7%	-10%
O[C@@H]1CN(CC2CCCCC2)[C@@H](c2ccc(Cl)cc2)C[C@H]1n1cc(C2CC2)nn1	?	.	14µM*	.	.	7%
COc1ccc2cc1Oc1ccc(cc1)C[C@H]1c3c(cc(OC)c4c3Oc3c(ccc5c3[C@H](C2)N(C)CC5)O4)CCN1C	?	-9%	?	-6%	.	-25%
NC(=O)[C@@H]1CCCN1C(=O)CCN1Cc2ccccc2OC(c2ccccc2F)C1 (stereo not given in full)	-11%	.	-7%	.	.	.
OC1(c2cccnc2)CCN(Cc2ccc3c(c2)CN(Cc2cc4ccccc4s2)CCO3)CC1	-24%	.	-21%	.	.	.
Cc1c(-c2ccccc2)oc2c(C(=O)OCC(=O)Nc3ccc(F)cc3)cccc2c1=O	.	-19%	.	0%	-6%	-4%
Cc1cccc(S(=O)(=O)c2c(N)n(/N=C/c3ccccc3)c3nc4ccccc4nc23)c1	.	-18%	.	13%	-4%	2%
CCN1CCCC1CNC(=O)CN1C(=O)COc2ccc(C)cc21 (stereo not given)	-21%	25µM*	-14%	10%	7%	9%
CC(Cc1ccc(O)c(O)c1)(NN)C(=O)O (stereo not given)	-11%	.	8%	.	.	.
CCn1nc2cc(C(=O)NCC34CC5CC(CC(C5)C3)C4)ccc2c1OC	-25%	18%	-24%	4%	8%	-7%
CN(C)c1nc(N)nc(Nc2ccccc2C#N)n1	.	0.2µM*	-12%	-3%	0%	12%
Cc1ccc(Nc2c(-c3ccccn3)nc3cccc(C)n23)cc1	13µM*	20%	-21%	-33%	?	-84%
CC(=O)c1cc(-c2ccccc2)n(CC(=O)Nc2cccc(C)c2)c1C	-2%	14µM*	-20%	6%	?	-4%
C(=C\c1ccc2ccccc2n1)/c1cccnc1	?	.	-28%	.	.	.
CCOc1cc(CNc2ccc(N3CCCCC3)cc2)cc(Br)c1OCC(=O)NC(C)(C)C	-8%	58%	5%	-28%	1%	20µM*
SMILES	VACV mCherry inh	AmpC inh no detg	Vaccinia Venus	SARS PLpro yeast	AmpC inh detg	AMA1 RON2 block
Cc1no[n+]([O-])c1COc1ccc(/C=N/n2nnnc2N)cc1	14µM*	-27%	?	15%	2%	11%
Cc1cc(C(=O)NCc2nnc3n2CCN(Cc2ccc(F)cc2F)CC3)c(C)o1	-2%	.	1%	.	.	.
COC(=O)c1ccc(CN2CCC3(CCC(CNC(=O)c4ccco4)O3)CC2)cc1 (stereo not given)	-2%	.	-19%	.	.	.
O=C(O)c1cccc2c1NC(C(=O)O)C1CC(Sc3ccccc3[N+](=O)[O-])C(Cl)C21 (stereo not given)	i	-51%	-13%	15%	40µM*	-26%
CCN(CC)S(=O)(=O)c1ccc2oc(SCC(=O)Nc3cc(C)on3)nc2c1	10µM*	-11%	?	11%	-5%	35%
Cc1ccc(NC(=O)/C(C#N)=N/Nc2ccc(C(=O)O)cc2)c(C)c1	-2%	-24%	6%	-1%	5%	-8%
CCOC(=O)CCc1ccc(NC(=O)/C=C/c2ccc([N+](=O)[O-])o2)cc1	?	.	13µM*	.	.	-9%
O=C(NC(c1ccc(F)cc1)c1ccc2ccccc2n1)C1CCN(CCOc2ccc(F)cc2)CC1 (stereo not given)	11µM*	.	10µM*	.	.	?
O=C(c1ccco1)N(Cc1cc2cc3c(cc2nc1N1CCOCC1)CCC3)CC1CCCO1 (stereo not given)	29%	.	35%	.	.	.
COc1ccc(S(=O)(=O)CC(=O)c2cc3cc(Br)ccc3oc2=O)cc1	.	28µM*	.	-6%	2%	-9%
Cn1cnc(S(=O)(=O)N2CCC(C(=O)Nc3ccc(Cl)c(C(F)(F)F)c3)CC2)c1	-7%	.	-21%	.	16%	.
CCN(CC)c1ccccc1	i	-4%	-1%	2%	-4%	8%
CCS(=O)(=O)N1CC(=O)N(c2ccc(C)c(C)c2)C(C)(C(=O)NC2CCCCC2)C1 (stereo not given)	-17%	.	-14%	.	16%	.
COc1cccc(-c2cnc3c(NC=O)cc(-c4ccc(O)c(OC)c4)cn23)c1	-28%	.	-23%	.	.	0%
N/C(=N\S(=O)(=O)c1cccs1)c1ccccc1Cl	.	-7%	.	0%	-1%	4%
c1ccc(CNc2c3ccccc3nc3ccccc23)cc1	?	-41%	11µM*	-2%	-4%	-2%
CN(C)c1ccc(C=Nc2ccc(N(C)C)cc2)cc1	.	-17%	20%	-27%	?	?
CCOc1cc(CNc2ccc(N3CCCC3)cc2)cc(Cl)c1OC	-14%	-26%	-16%	0%	-7%	20µM*
CCOC(=O)c1sc(NC(=O)Nc2ccccc2Cl)cc1C	?	-33%	10µM*	-16%	?	-1%
COc1ccc(C(C#N)=C2C=CC(=NO)C(C)=C2Cl)cc1	-17%	.	-3%	.	.	3.2µM*
O=C(NCc1nnc2n1CCN(C(=O)c1cccc(Cl)c1)CC2)C1CC1	1%	.	2%	.	.	.
Cc1ccc(NC(=O)COC(=O)/C=C/c2cccs2)cc1	i	-23%	-9%	2%	-7%	-8%

From PubChem BioAssay
